Screens deposited in PubChem by several laboratories.
Compounds with a hit are over-represented: about 6.6% of the library has one in this group of screens.
Anthrax LF prot = blocks Bacillus anthracis lethal factor protease; P15917; multiplex microsphere protease cleavage assay, LF; inhibition, % at 10 µM; 360,000 compounds, 0.12% hits; AID 588501
Target sequence (P15917 whole entry, looked up): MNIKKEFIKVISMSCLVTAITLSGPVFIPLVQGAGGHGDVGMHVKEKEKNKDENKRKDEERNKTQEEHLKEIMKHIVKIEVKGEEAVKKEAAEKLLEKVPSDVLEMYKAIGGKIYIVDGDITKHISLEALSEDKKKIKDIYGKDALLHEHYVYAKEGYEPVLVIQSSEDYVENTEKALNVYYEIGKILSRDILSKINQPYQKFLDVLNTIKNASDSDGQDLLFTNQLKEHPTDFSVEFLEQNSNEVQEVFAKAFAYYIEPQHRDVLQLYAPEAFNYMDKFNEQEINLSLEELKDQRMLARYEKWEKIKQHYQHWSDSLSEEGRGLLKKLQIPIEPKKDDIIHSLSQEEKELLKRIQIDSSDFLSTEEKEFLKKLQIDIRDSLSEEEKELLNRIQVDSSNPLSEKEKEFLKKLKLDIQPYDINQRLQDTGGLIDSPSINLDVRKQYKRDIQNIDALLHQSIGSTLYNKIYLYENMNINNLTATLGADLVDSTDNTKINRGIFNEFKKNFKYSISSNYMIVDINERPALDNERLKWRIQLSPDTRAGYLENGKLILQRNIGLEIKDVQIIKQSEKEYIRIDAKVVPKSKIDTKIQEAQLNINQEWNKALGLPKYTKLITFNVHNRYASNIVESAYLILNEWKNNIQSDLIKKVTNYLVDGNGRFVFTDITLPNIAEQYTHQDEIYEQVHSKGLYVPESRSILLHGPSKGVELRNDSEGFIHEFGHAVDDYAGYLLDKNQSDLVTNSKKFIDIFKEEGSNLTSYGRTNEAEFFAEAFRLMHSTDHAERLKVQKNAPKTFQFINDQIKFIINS
GDH-TPI counter-1 = inhibits GDH-TPI coupling enzymes, artifact for Mtb FBA screen | GDH-TPI coupled enzyme counterscreen, NADH absorbance | inhibition, % at 4.8 µM | 360,000 compounds, 1.2% hits; in the data active = inhibition above about 30%
Autofluor counter = compound fluorescence in toxin protease inhibitor counterscreen; compound autofluorescence counterscreen, microsphere flow cytometry; active compounds read high; fluorescence intensity (concentration not given with the values); 360,000 compounds, 3.1% hits; AID 624483; in the data active = fluorescence intensity above about 16000; inconclusive = no clear call, values can overlap the other calls
BoNT-F LC inh = blocks Botulinum neurotoxin F light chain protease; Multiplex microsphere protease cleavage assay, flow cytometry; inhibition, % at 10 µM; 360,000 compounds, 0.22% hits; in the data active = inhibition above about 35%, passing the limit was not always enough; inconclusive = no clear call, values can overlap the other calls
BoNT A protease = blocks Botulinum neurotoxin A light chain protease; multiplex microsphere protease substrate cleavage, flow cytometry; inhibition, % at 10 µM; 360,000 compounds, 0.17% hits; AID 588499
FBA Mtb inh = inhibits M. tuberculosis FBA enzyme; purified M. tuberculosis FBA, fluorescence read-out; inhibition, % at 1 µM; 360,000 compounds, 2.3% hits; AID 588726; P9WQA3; in the data active = inhibition above about 27%
Mtb FBA confirm = Mtb FBA inhibition, confirmed. shares compounds with FBA Mtb inh. purified M. tuberculosis FBA, fluorescence read-out. inhibition, % at 1 µM. 5,600 compounds, 78% hits. AID 651616; in the data active = inhibition above about 27%
GDH-TPI counter-2 = inhibits GDH-TPI coupling enzymes, flagging Mtb FBA hits | shares compounds with FBA Mtb inh | GDH-TPI coupled enzyme counterscreen, fluorescence | inhibition, % at 1 µM | 5,600 compounds, 81% hits | AID 652141; in the data active = inhibition above about 10%
A number is an active result; i = inactive; ? = inconclusive; nt = not tested or not shown; + = active, no number. Rule as the data show it, unless noted: active = inhibition above about 30%; inconclusive = no clear call, values can overlap the other calls; inactive = below that.

SMILES | Anthrax LF prot | GDH-TPI counter-1 | Autofluor counter | BoNT-F LC inh | BoNT A protease | FBA Mtb inh | Mtb FBA confirm | GDH-TPI counter-2
COc1ccc2nc(N/C(N)=N/S(C)(=O)=O)nc(C)c2c1 | i | i | i | i | i | 53 | + | +
CCn1c(CN2CCN(c3cccc(C)c3C)CC2)n[nH]c1=S | i | i | i | i | i | i | nt | nt
Nc1c2ccccc2nc2ccccc12 | i | i | i | ? | i | 63 | 73 | 48
CN(CCNC(=O)c1cc2c(=O)n(C)c3ccccc3c2n1C)Cc1ccccc1 | i | i | i | i | i | i | nt | nt
O=C(c1ccc(C(=O)N2CCCCCC2)cc1)N1CCCCCC1 | i | i | i | i | i | i | nt | nt
COc1ccc(C(C)=O)cc1CN1C(=O)C(C)ON=C1c1ccccn1 (centres undefined) | i | i | i | i | i | i | nt | nt
COCCCNC(=O)c1c(N)n(/N=C/c2cccnc2)c2nc3ccccc3nc12 | i | i | i | i | i | i | nt | nt
Nc1cc2c3ccccc3ccc2c2ccccc12 | i | i | i | i | i | 61.7 | + | +
COc1cc(Cn2c3ccc(NC(=O)CCc4ccc(O)cc4)cc3c(=O)n2C)ccc1F | i | i | i | i | i | 111.0 | 168.7 | 125.4
Cc1cc(C)c2nc3nc(C)c(C)cc3c(N)c2c1 | i | i | i | i | i | 29.3 | 76.3 | 47.8
O=c1oc2ccc3ccccc3c2cc1-c1nnc(-c2cccs2)o1 | i | i | i | i | i | 30 | 115 | 84
O=C(Nc1ccc(CN2CCCCC2)cc1)Nc1ccc(Br)cc1Cl | i | i | i | i | i | i | nt | nt
Nn1cnc2scc(-c3ccc(Cl)cc3)c2c1=O | i | i | i | i | i | i | nt | nt
O=C1c2ccccc2NC(c2cccc(O)c2)N1Cc1ccco1 (centres undefined) | i | i | i | i | i | 60 | 107 | 70
CC1CC(C)CN(c2oc(-c3ccco3)nc2C#N)C1 (centres undefined) | i | i | i | i | i | 90.9 | i | i
Cc1cccc(NC(=S)NCc2cccn2C)c1 | i | i | i | i | i | i | nt | nt
O=C(COc1ccc(Cl)cc1)N(Cc1ccccc1)c1nc(-c2ccccc2)cs1 | i | i | i | i | i | i | nt | nt
COc1ccc(N2C(=O)/C(=C/N(C)C)NC2=S)cc1 | i | i | i | i | i | i | nt | nt
O=C(Nc1ccn(Cc2ccccc2F)n1)c1ccc(COc2cc(Cl)ccc2Cl)o1 | i | i | i | i | i | i | nt | nt
O=C(OCc1ccc(Br)cc1F)c1cc2ccccc2oc1=O | i | i | i | i | i | 67 | 191 | 153
CN1C(=O)[C@H]2[C@@H](C3CC3)N3C(=O)CN(Cc4ccccn4)C(=O)[C@@]3(Cc3ccccc3)[C@H]2C1=O | i | i | i | i | i | 67.8 | 70.4 | 57.0
COc1ccc2c(c1)c1ncn(CCN3CCCC3)c(=O)c1n2C | i | i | 21856 | i | i | 89 | 90 | 74
CC(=O)O[C@H](COc1c2ccoc2cc2oc(=O)ccc12)C(C)(C)O | i | i | i | i | i | 45 | i | i
CCCCOc1ccccc1C1C(C(=O)OC)=CN(CC)C=C1C(=O)OC | i | i | i | i | i | 63 | i | i
CCOc1c2ccc(C(=O)NCc3ccc(OC)cc3)cc2nn1CCOC | i | i | i | i | i | 60 | 99 | 72
SMILES | Anthrax LF prot | GDH-TPI counter-1 | Autofluor counter | BoNT-F LC inh | BoNT A protease | FBA Mtb inh | Mtb FBA confirm | GDH-TPI counter-2
COc1cccc(NC(=O)C2CCC(CNS(=O)(=O)c3cccc4cccnc34)CC2)c1 (centres undefined) | i | i | i | i | i | i | nt | nt
CCC(=O)N(CCc1ccccc1)Cc1cc2cc3c(cc2[nH]c1=O)OCO3 | i | i | 21744 | i | i | 39.9 | 36.3 | 26.4
Cc1ccc(Cl)cc1N1CCN(C(=O)CSc2nnc3n2C(C)(C)Cc2ccccc2-3)CC1 | i | i | i | i | i | i | nt | nt
CC(=O)N1CCC2(CC1)CC(=O)c1cc(OCC(=O)N3CCCC3)ccc1O2 | i | i | i | i | i | 60.1 | 47.8 | 44.7
O=C(NN=Cc1ccc(O)cc1O)c1ccccc1NS(=O)(=O)c1cccs1 | i | i | i | i | i | 40.8 | i | i
COc1ccc(C)cc1NC(=O)c1cc(C2CC2)nc2c1c(C)nn2C1CCS(=O)(=O)C1 (centres undefined) | i | i | i | i | i | i | nt | nt
CC(=O)Nc1nc2ccc(-c3nc4ccccc4o3)cc2s1 | i | i | i | i | i | 105 | 92 | 75
CCCCC(NC(=O)Cc1c(C)c2cc3c(-c4ccccc4)coc3c(C)c2oc1=O)C(=O)O (centres undefined) | i | i | i | i | i | i | nt | nt
Cc1ccc(-c2nc(CN3CCCCC3)cc(CN3CCCCC3)c2O)cc1 | i | i | i | i | i | 59 | 144 | 122
COc1ccc2[nH]c(C(=O)O)c(NS(=O)(=O)c3ccc(C)cc3C)c2c1 | i | i | i | i | i | i | nt | nt
N#Cc1nc(-c2ccco2)oc1N1CCc2ccccc2C1 | i | i | i | i | i | 46.1 | 51.7 | 39.3
CCC(=O)Nc1ccc2c(c1)nc1n2CCN(CCOC)C1 | i | i | i | i | i | 32.6 | i | i
Nc1nc2ccccc2nc1N | i | i | i | i | i | 51 | 69 | 61
CC[C@@H](C)[C@H](NC(=O)Cc1c(C)c2c(cc(C)c3c(C)coc32)oc1=O)C(=O)O | i | i | i | i | i | 64 | 112 | 94
Cc1ccc(S(=O)(=O)N2CCCOC2CNC(=O)C(=O)NCc2ccc3c(c2)OCO3)cc1 (centres undefined) | i | i | i | i | i | i | nt | nt
CCCCCn1c(=N)c(S(=O)(=O)c2ccc(Cl)cc2)cc2c(=O)n3cccc(C)c3nc21 | i | i | i | i | i | i | nt | nt
C[C@@H]1CCCCO[C@H](CN(C)C(=O)C2CCCCC2)[C@@H](C)CN([C@H](C)CO)C(=O)c2cc(N(C)C)ccc2O1 | i | i | i | i | i | i | nt | nt
COc1ccc(CNC(=O)c2ccc(Cl)c(S(=O)(=O)N3CCCCCC3)c2)cc1 | i | i | i | i | i | i | nt | nt
Cc1ccc(Cn2c(N/N=C/c3ccncc3)nc3c2c(=O)n(C)c(=O)n3C)cc1 | i | i | i | ? | i | i | nt | nt
C=CCn1c(=O)c(C(=O)Nc2ccccc2O)c(O)c2ccccc21 | i | i | i | i | i | 29 | i | 24
Cc1ccc(NC(=O)CSC(C)C(=O)OCc2cc(=O)oc3cc(O)ccc23)cc1 (centres undefined) | i | i | i | i | i | 41.3 | + | +
CC(C)CC1C(=O)N(Cc2cn(CC3CCCCC3)nn2)CCS(=O)(=O)N1Cc1ccc(-c2ccc(F)nc2)cc1 (centres undefined) | i | i | i | i | i | i | nt | nt
CCCCc1cc(=O)oc2cc(C)cc(OC(C)C(=O)NC(Cc3c[nH]c4ccc(O)cc34)C(=O)O)c12 (centres undefined) | i | i | i | i | i | 37 | 132 | 102
CC1CN(C(=O)C(Sc2ccccc2)c2ccccc2)CC(C)O1 (centres undefined) | i | i | i | i | i | i | nt | nt
CC1=C(C(=O)N(C(C)C)C(C)C)CC(CC(=O)NCc2ccco2)C(=O)N1Cc1ccccc1 (centres undefined) | i | nt | i | i | i | i | nt | nt
CCCCCCNc1cc(C)oc(=O)c1C(C)=O | i | i | i | i | i | i | nt | nt
COC(=O)C1=C(C)OC(N)=C(C#N)C12C(=O)Nc1ccccc12 (centres undefined) | i | i | i | i | i | i | nt | nt
